The text below walks through data of ChEMBL document CHEMBL3433997, “St. Jude Leishmania screening dataset” (2016).

Holding throughout (type): functional
In assay [1] the target is Solute carrier family 2, facilitated glucose transporter member 1 (Homo sapiens) (UniProt P11166). Description: ST_JUDE_LEISH: Cytotoxicity at 2uM final concentration against transgenic Leishmania Mexicana promastigotes LmGLUT1 that are glucose transport deficient and complemented with the human glucose transporter GLUT1. Activity is measured by DNA content using SYBR green in vitro.

Assay [2] deals with Hexose transporter 1 (Plasmodium falciparum) (UniProt O97467). Put plainly: ST_JUDE_LEISH: Cytotoxicity at 2uM final concentration against transgenic Leishmania Mexicana promastigotes LmPfHT that are glucose transport deficient and complemented with the Plasmodium falciparum hexose transporter. Activity is measured by DNA content using SYBR green in vitro.
The target of assay [3] is Glucose transporter (Leishmania mexicana) (UniProt O61059). Description: ST_JUDE_LEISH: Cytotoxicity at 2uM final concentration against transgenic Leishmania Mexicana promastigotes LmGT2 that are glucose transport deficient and complemented with the L. Mexicana glucose transporter 2. Activity is measured by DNA content using SYBR green in vitro.

As usually defined, the inhibition is the drop in the measured response relative to a control, in per cent.

Solute carrier family 2, facilitated glucose transporter member 1 (Homo sapiens), sequence (P11166 whole entry): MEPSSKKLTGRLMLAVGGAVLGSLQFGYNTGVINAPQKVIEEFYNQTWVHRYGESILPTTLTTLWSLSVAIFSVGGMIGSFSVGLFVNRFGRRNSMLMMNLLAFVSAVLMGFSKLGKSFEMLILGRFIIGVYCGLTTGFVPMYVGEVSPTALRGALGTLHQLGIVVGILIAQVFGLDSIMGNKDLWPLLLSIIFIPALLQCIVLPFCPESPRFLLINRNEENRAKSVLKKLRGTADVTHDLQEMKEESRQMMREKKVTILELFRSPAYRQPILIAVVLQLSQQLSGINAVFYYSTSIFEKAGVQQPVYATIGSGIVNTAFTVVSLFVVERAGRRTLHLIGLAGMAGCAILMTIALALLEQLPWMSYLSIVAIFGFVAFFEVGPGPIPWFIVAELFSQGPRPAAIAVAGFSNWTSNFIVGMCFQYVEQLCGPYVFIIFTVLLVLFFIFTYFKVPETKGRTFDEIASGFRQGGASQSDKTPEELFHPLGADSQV

Regarding `Cc1n[nH]c2cc(F)c(-c3cc(OC[C@@H](N)Cc4ccccc4)cnc3-c3ccoc3)cc12`, the inhibition in assay [1] came to 10.8%; in assay [2], 16.1%; in assay [3], 6.42%.

Consider `CCc1cc(=O)[nH]c(-n2nc(C)cc2NC(=O)CC(c2ccccc2)c2ccccc2)n1`, for which the values for the inhibition in assay [1], in assay [2] and in assay [3] were 11.2%, 15.2% and -1.68%, respectively.

Turning to `Clc1ccc2c(NCc3ccccc3)ccnc2c1`, the inhibition in assay [1] was 1.8%; in assay [2] it was 3%; in assay [3], -0.97%.

For the molecule `CC1CCC(NC(=O)c2nn(-c3ccc(Cl)cc3)c(=O)c3ccccc23)CC1` (stereo not given), the figures for the inhibition in assay [1], in assay [2] and in assay [3] were 1.52%, 1.39% and -0.26%, respectively.

Regarding `O=C(Cc1cccs1)NCC(c1ccccc1Cl)c1c[nH]c2ccccc12` (stereo not given), the inhibition came out at 2.89% in assay [1], 0.74% in assay [2] and 1.14% in assay [3].

For `CC(C)Oc1ccc2ccccc2c1CNCCCCCCNCc1c(OC(C)C)ccc2ccccc12`, the inhibition in assay [1] is 31.1%; in assay [2] it was -0.9%; in assay [3] it was 50.6%.

For the molecule `CCc1c(C(=O)NC2CCC(N3CCC(c4ccccc4OC)CC3)CC2)[nH]c2ccc(OC)cc12` (stereo not given), the inhibition worked out at 1.56% in assay [1], 2.5% in assay [2] and 0.22% in assay [3].

Take `NC(=O)c1cccc(Nc2nccc(Nc3ccc(Oc4cccc(Cl)c4)c(Cl)c3)n2)c1`: the inhibition was 10.6% in assay [1], 9.87% in assay [2] and 7.71% in assay [3].

Regarding `NC(=O)c1ccc(NCC(=O)Nc2cccc(-c3cccc(-c4nc5ccccc5[nH]4)c3)c2)cc1`, the results for the inhibition in assay [1], in assay [2] and in assay [3] were 2.82%, 4.21% and 0.95%, respectively.

For the molecule `O=C(Nc1cccc(CN2CCCN(Cc3ccc(O)cc3)CC2)c1)c1cccc(F)c1`, the inhibition came out at 10.8% in assay [1], 10.4% in assay [2] and 9.62% in assay [3].

As for `Cc1[nH]c(C)c(-c2ccc(OCCOc3ccc(C(F)(F)F)cn3)cc2)c(=O)c1Br`, the results for the inhibition in assay [1], in assay [2] and in assay [3] were -0.58%, 1.5% and -1.93%, respectively.

As to `CC(C)(CN)c1nc(-c2ccc(Cl)c(O)c2)c(-c2ccncc2)[nH]1`, the results for the inhibition in assay [1], in assay [2] and in assay [3] were -2.49%, 0.02% and 1.18%, respectively.

With `NCC1CCCN1Cc1ccc(-c2ccc(-c3nc4cc(C(F)(F)F)ccc4[nH]3)s2)cc1` (stereo not given), the inhibition is 1.42% in assay [1], -0.28% in assay [2] and -0.19% in assay [3].

Regarding `O=C(CCc1c[nH]cn1)Nc1ccc(-c2cccc(-c3nc4ccccc4[nH]3)c2)cc1`, the inhibition was found to be 0.28% in assay [1], 0.66% in assay [2] and 0.03% in assay [3].

As to `COc1ccc2ncc(F)c(CCN3CC[C@H](NCc4cc5c(s4)CCCN5)[C@H](O)C3)c2n1`, the inhibition in assay [1] was determined as 9.63%; in assay [2], 15.1%; in assay [3] it was 2.43%.
